The whole screen tested about 16,000 compounds, of which about 5,100 (32%) were called active. Inconclusive results (about 25%) are left out. The call rests on the fitted dose curve; in most records, active means well fitted curve in the direction sought with a large enough effect; inconclusive means small, poorly fitted or top-dose-only effect, or effect the other way; inactive means no such curve, though single readings can be large or run the other way. Some of the results follow.
On the % scale 0 is the no-effect control and ±100 the full control effect.

Sequence of Cytochrome P450 3A4 (Homo sapiens) (P08684 whole entry, looked up): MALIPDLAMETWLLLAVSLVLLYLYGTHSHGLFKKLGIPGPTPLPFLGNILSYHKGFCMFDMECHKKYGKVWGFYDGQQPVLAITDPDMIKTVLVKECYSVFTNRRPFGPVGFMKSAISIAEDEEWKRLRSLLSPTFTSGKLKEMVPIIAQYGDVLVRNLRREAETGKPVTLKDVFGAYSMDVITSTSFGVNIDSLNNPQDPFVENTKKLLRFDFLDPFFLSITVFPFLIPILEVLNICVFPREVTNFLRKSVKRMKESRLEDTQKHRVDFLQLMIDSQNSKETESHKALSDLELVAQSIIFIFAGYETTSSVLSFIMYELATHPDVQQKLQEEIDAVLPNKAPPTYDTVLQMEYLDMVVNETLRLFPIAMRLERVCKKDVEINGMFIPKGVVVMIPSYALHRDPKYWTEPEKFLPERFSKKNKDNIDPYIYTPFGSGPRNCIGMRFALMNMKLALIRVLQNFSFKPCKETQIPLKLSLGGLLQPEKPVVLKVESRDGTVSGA

This assay has as its target Cytochrome P450 3A4 (Homo sapiens) (UniProt P08684). The assay is described as follows: Cytochrome panel assay with activity outcomes. Conditions: recombinant CYP, pro-luciferin dealkylation, luminescence, p450-cyp3a4; series mostly up to 57.1 µM.
The term AC50 denotes the concentration giving half of the maximal activity seen. Consider `CCC#CCOCC(=O)Nc1ccccc1`, for which the AC50 entry is “inactive”.
With `CCOc1ccc(OCc2ccc(C(=O)NCc3cccnc3)o2)cc1`, the AC50 is 2.82 µM (active).
Still for that read-out and setting: as for `O=C(Nc1ccc(Cl)c(C(F)(F)F)c1)C1CCCN(S(=O)(=O)c2cnc[nH]2)C1` (stereo not given), the figure is 0.126 µM (active).
Turning to `C[N+](C)(C)CCCCCC[N+](C)(C)C`, the AC50 result was “inactive”.
Consider `Cc1nn(C)cc1C(C(=O)NC1CCCCC1)N(C(=O)Cc1cccs1)c1ccc(C(C)C)cc1` (stereo not given), for which the AC50 was 2.51 µM (active).
On the same count and under the same terms, as for `O=C(O)[C@@H](O)[C@@H](O)[C@@H](O[C@H]1O[C@@H](CO)[C@@H](O)[C@@H](O)[C@@H]1O)[C@@H](O)CO`, the entry is “inactive”.
For `N#CCCn1c(=O)c(-c2ccccc2)nc2cnc(Oc3cccc(Cl)c3)nc21`, the AC50 result was “inactive”.
Same read-out and setting: the same measure for `Cc1c(NC(=O)C(C)N2C(=O)c3ccccc3C2=O)c(=O)n(-c2ccccc2)n1C` (stereo not given): “inactive”.
With `CC(C)C(=O)NCCCc1ccccc1`, the activity, negative = inhibition was 2.86% [at 11.4 µM] (inactive).
The same measure, in the same setting: the same measure for `Cc1ccc(N(Cc2ccccc2)Cc2ccccc2)cc1`: -22.6% [at 11.4 µM] (inactive).
For the compound `CC(=O)N1CCC2(CC1)CN(c1ccccn1)C2`, the AC50 entry is “inactive”.
On the same count and under the same terms, as for `Cc1ccc(C(C(=O)NC2CCCCC2)N(CC2CCCO2)C(=O)CNC(=O)c2cccs2)cc1` (stereo not given), the figure is 4.47 µM (active).
`CN(C)CCCN1c2ccc3ccccc3c2Sc2cccc(Cl)c21`: the activity, negative = inhibition is -11.7% [at 11.4 µM] (inactive).
On to `CC(=O)[C@H]([C@@H](c1ccccc1)N1CCOCC1)N1CCOCC1`, for which the activity, negative = inhibition was -29.9% [at 11.4 µM] (inactive).
As to `CO[C@@H](C(C)C)[C@@H](C)[C@@H]1OC(=O)C[C@@H]1O`, the activity, negative = inhibition is -9.77% [at 11.4 µM] (inactive).
Regarding `O=S(=O)(c1ccccc1S(=O)(=O)N1CCCCC1)N1CCCCC1`, the AC50 is 8.91 µM (active).
As for `Cc1ccc(NC(=O)N(Cc2ccco2)C(C)c2ccco2)cc1C` (stereo not given), the half-maximal activity concentration (AC50) is 3.16 µM (active).
On the same count and under the same terms, as for `CCS(=O)(=O)N1CCC(C(=O)NCCCN2CCN(c3ccccc3F)CC2)CC1`, the entry is “inactive”; as for `CCC(=O)Nc1nnc(C(C)(C)C)s1`, “inactive”.
For the compound `Cc1ccnc(NS(=O)(=O)c2ccc(N=[N+]=[N-])cc2)n1`, the activity, negative = inhibition was 1.05% [at 11.4 µM] (inactive).
Take `Cc1oc(-c2cccs2)[n+]([O-])c1C`: the AC50 entry is “inactive”.
`O=C(O)c1cc(=O)c2ccc(Cl)cc2[nH]1`: the AC50 result is “inactive”.
Consider `COc1ccc(C(=O)N2CCC[C@@]3(CCN(CC(C)C)C3)C2)cc1`, for which the AC50 was 7.94 µM (active).
The same measure, in the same setting: as for `CCc1cccc(NC(=O)CN(C)S(=O)(=O)c2cnc[nH]2)c1`, the figure is 2.51 µM (active); as for `CNc1csc(C)c(C)c1=O`, “inactive”.
The same measure, in the same setting: as for `CCN1CCN(c2nc3ccccc3nc2C(C#N)C(=O)OC2CCCCC2)CC1` (stereo not given), the figure is 10 µM (active); as for `O=[N+]([O-])c1cc(C(F)(F)F)ccc1NCCCCNS(=O)(=O)c1ccc2ccccc2c1`, 14.1 µM (active).
Still for that read-out and setting: as for `CC(C)NC[C@H](O)c1ccc2ccccc2c1`, the entry is “inactive”.
With `COc1cccc(-c2nc(N(C)C)c3ccccc3n2)c1`, the AC50 is 5.01 µM (active).
The same measure, in the same setting: as for `COc1ccc2[nH]cc(CCNc3cc(-c4cccnc4)ncn3)c2c1`, the figure is 3.98 µM (active).
Consider `CO[C@@H]1COC(=O)C/C=C\[C@H](C)[C@H](OC)COC(=O)[C@H]2CCCN2C(=O)C/C=C\[C@H]1C`, for which the activity, negative = inhibition is -14.8% [at 11.4 µM] (inactive).
As for `CC(=O)N(O)CCCCCNC(=O)CCC(=O)N(O)CCCCCNC(=O)CCC(=O)N(O)CCCCCN`, the activity, negative = inhibition is -17.3% [at 25.6 µM] (inactive).
The same measure, in the same setting: the same measure for `CCN1C(=O)[C@H]2[C@H]3[C@H](O)[C@H](O)C/C(=N/OCC[C@H]4C=C[C@H](OC(C)=O)[C@@H](COC(C)=O)O4)[C@@H]3CC[C@@H]2C1=O`: -18.6% [at 11.4 µM] (inactive).
Take `Cn1c(SCC(=O)Nc2ccccc2)nc(O)cc1=O`: the AC50 was 3.55 µM (active).
On the same count and under the same terms, as for `COc1ccc(Oc2ncc3nc(-c4cn(C)c5ccccc45)c(=O)n(C4CC4)c3n2)cc1`, the figure is 12.6 µM (active).
Regarding `COC(=O)[C@@]1(Cc2ccc(OC)cc2)[C@H]2c3cc(C(=O)N4CCCC4)n(CCc4c[nH]c5ccc(O)cc45)c3C[C@H]2CN1C(=O)c1ccccc1`, the AC50 is 1.58 µM (active).
Still for that read-out and setting: as for `CCC(C)NC(=O)c1c(C)cc(=O)oc1C` (stereo not given), the entry is “inactive”; as for `CC[C@@H](C)[C@H]1O[C@]2(CC[C@@H]1C)C[C@@H]1C[C@H](C/C=C(/C)[C@H](O[C@@H]3C[C@H](OC)[C@H](O[C@@H]4C[C@H](OC)[C@@H](O)[C@H](C)O4)[C@H](C)O3)[C@@H](C)/C=C\C=C3CO[C@@H]4[C@H](O)C(C)=C[C@@H](C(=O)O1)[C@]34O)O2` (tested in a mixture with another compound), “inactive”; as for `c1nc(NC2CCNCC2)c2cc(-c3ccoc3)ccc2n1`, “inactive”.
Same read-out and setting: as for `COc1ccc(N2CCN(Cc3nc4c(c(=O)[nH]c(=O)n4C)n3CCCc3ccccc3)CC2)cc1`, the figure is 2.24 µM (active).
In the case of `CCCCCSc1nncc(=O)[nH]1`, the activity, negative = inhibition was 2.96% [at 11.4 µM] (inactive).
With `CC1CCN(CC(=O)N2c3ccccc3Sc3cc4ccccc4cc32)CC1`, the AC50 is 3.98 µM (active).
On the same count and under the same terms, as for `COc1cccc(CNc2ccc3nc(-c4ccc(N)cc4)c(OC)n3n2)c1`, the figure is 5.01 µM (active).
On the same count and under the same terms, as for `O=C(Nc1ccc(-c2cc3ccccc3oc2=O)c(Cl)c1)c1cccnc1`, the entry is “inactive”.
For `COC(=O)[C@H](CCSC)NC(=O)C/C=C\[C@@H](C)CO`, the activity, negative = inhibition is -19.4% [at 11.4 µM] (inactive).
Same read-out and setting: the same measure for `CCS(=O)(=O)N1CCC(C(=O)NCc2cccnc2)CC1`: -2.97% [at 2.29 µM] (inactive).
`Cc1cc(Br)cc(C)c1OCCCCN(C)C`: the AC50 entry was “inactive”.
Turning to `Cc1ccc(S(=O)(=O)N2CCN(S(C)(=O)=O)C2)cc1`, the activity, negative = inhibition is -0.447% [at 11.4 µM] (inactive).
The same measure, in the same setting: as for `O=C(O)CSSCC(=O)O`, the figure is -6.12% [at 11.4 µM] (inactive).
Consider `C/C(=N\OC(=O)c1ccc(F)cc1)c1nccs1`, for which the AC50 result was “inactive”.
The same measure, in the same setting: the same measure for `O=C(O)CCc1nc(-c2ccccc2-n2cccc2)no1`: 2.51 µM (active); for `Cc1ncc([N+](=O)[O-])n1CC(C)O` (stereo not given): “inactive”; for `Nc1[nH]n2c(=O)c3c(nc2c1N=Nc1ccccc1)CCCC3`: 5.01 µM (active).
On the same count and under the same terms, as for `COCCNC(=O)c1onc(CSc2cccc(Cl)c2)c1C(=O)O`, the entry is “inactive”; as for `O=C(Nc1cc(-c2nc3ccccc3s2)ccc1Cl)c1ccc2c(c1)OCO2`, 2.24 µM (active).
As to `COc1cccc(=O)c2c(C)n(-c3cc(C)cc(C)c3)c(C)c12`, the AC50 was 4.47 µM (active).
On to `O=C(NC(=S)NNC(=O)c1cccs1)c1ccco1`, for which the activity, negative = inhibition was -0.791% [at 2.29 µM] (inactive).
On to `COC(=O)c1c(-n2c(C)cc(C=O)c2C)sc2c1CCCC2`, for which the AC50 is 7.08 µM (active).
Still for that read-out and setting: the same measure for `CCOC(=O)c1ccc(OC(=O)CCCCCN=C(N)N)cc1`: “inactive”; for `COc1ccc(O[C@H]2C=C[C@@H](c3ccccc3)O[C@H]2COC(=O)CC/C(C)=N/OCC[C@@H]2C=C[C@H](OC(C)=O)[C@H](COC(C)=O)O2)cc1`: 3.98 µM (active).
Turning to `COc1ccc2[nH]cc(C=O)c2c1`, the AC50 entry is “inactive”.
Regarding `N#Cc1ccc(CN2CC3(CCN(C(=O)c4cc(C(F)(F)F)cc(C(F)(F)F)c4)CC3)C2)cc1`, the AC50 entry is “inactive”.
Same read-out and setting: the same measure for `COc1cc(OC)c(C2C(C(=O)Nc3ccc(C)cc3C)=C(C)Nc3ncnn32)cc1OC` (stereo not given): 8.91 µM (active).
Still for that read-out and setting: as for `Cn1c(SCc2nnc(-c3ccc(F)cc3)o2)nnc1C1COc2ccccc2O1` (stereo not given), the figure is 14.1 µM (active).
Take `NC[C@H]1O[C@H](n2cnc3c(N)ncnc32)C[C@@H]1O`: the activity, negative = inhibition is -10.5% [at 11.4 µM] (inactive).
On to `COc1ccc(/C=C/C(=O)Nc2nc(C)cc(C)n2)cc1OC`, for which the activity, negative = inhibition is 2.05% [at 2.29 µM] (inactive).
As to `O[C@@H]1[C@@H](OCc2ccccc2)OC[C@H](O)[C@@H]1O`, the activity, negative = inhibition was -2.87% [at 11.4 µM] (inactive).
As for `C/C(=N\[N+](C)(C)C)c1ccc(C)c(C)c1`, the activity, negative = inhibition is -5.81% [at 11.4 µM] (inactive).
`Clc1ccccc1-c1nccc(-n2ccnc2)n1`: the AC50 was 1.26 µM (active).
On to `Cc1onc(-c2ccccc2Cl)c1C(=O)NCC(=O)O`, for which the AC50 entry is “inactive”.
Still for that read-out and setting: as for `CCNc1ncc2nc(-c3cn(C)c4ccccc34)c(=O)n(Cc3ccc(F)cc3)c2n1`, the figure is 15.8 µM (active); as for `COc1ccc2[nH]cc(CCNc3ccnc(-c4ccc(C(=O)N(C)C)cc4)n3)c2c1`, 3.16 µM (active).
On the same count and under the same terms, the same measure for `COc1cccc(-c2cc(NCc3cnc(C)cn3)ncn2)c1`: 25.1 µM (active).
On to `CCN1C(=O)/C(=C/C=C2/SCCN2C)SC1=S`, for which the activity, negative = inhibition is 0.316% [at 2.29 µM] (inactive).
Still for that read-out and setting: as for `COc1c(NC(C)=O)c2ccccc2c2ccccc12`, the figure is -28.7% [at 11.4 µM] (inactive).
Still for that read-out and setting: the same measure for `Cc1sc(N/N=C/c2cccnc2)nc1-c1ccccc1`: 20.5% [at 2.29 µM] (inactive); for `C[C@@H]1O[C@H](O[C@@H]2[C@@H](Oc3cc(O)c4c(c3)O[C@H](c3ccc(O)cc3)CC4=O)O[C@@H](CO)[C@@H](O)[C@H]2O)[C@@H](O)[C@H](O)[C@@H]1O`: -18.6% [at 25.6 µM] (inactive).
Still for that read-out and setting: the same measure for `Nc1nc(N)[n+]([O-])c(N)c1NCO`: -2.59% [at 11.4 µM] (inactive).
With `COC(=O)[C@@]1(Cc2ccccc2)[C@H]2c3cc(C(=O)N4CCCC4)n(Cc4ccc(C)o4)c3C[C@H]2CN1C(=O)c1ccccc1`, the AC50 is 2 µM (active).
Same read-out and setting: the same measure for `COc1ccc(N(CC(=O)NCc2cccc(OC)c2)S(=O)(=O)c2c(C)noc2C)cc1`: 1.78 µM (active).
With `Cc1ccc(NC(=O)c2cc(N3C(=O)C4CC=CCC4C3=O)ccc2N2CCOCC2)cc1Cl` (stereo not given), the AC50 is 12.6 µM (active).
The same measure, in the same setting: as for `Cc1cnc(CNc2nc(-c3ccc4c(c3)OCO4)nc3ccccc23)cn1`, the figure is 0.794 µM (active).
Turning to `COc1ccc(/C=N/NC(=O)c2sccc2OCc2ccc(F)cc2)cc1OC`, the activity, negative = inhibition is -9.08% [at 2.29 µM] (inactive).
Still for that read-out and setting: as for `S=c1nc[nH]c2c1ncn2Cc1ccco1`, the figure is -14.9% [at 11.4 µM] (inactive).
In the case of `Nc1nc(Nc2ccccc2)nc2c1ncn2[C@@H]1O[C@@H](CO)[C@H](O)[C@H]1O`, the AC50 entry is “inactive”.
With `Cc1ccc(C(=O)COC(=O)CNC(=O)Cc2ccccc2)cc1[N+](=O)[O-]`, the AC50 result was “inactive”.
In the case of `Cc1cccc[n+]1CC(=O)Nc1ccc([N+](=O)[O-])cc1Cl`, the AC50 entry is “inactive”.
On the same count and under the same terms, as for `CN(C)C(=O)c1ccc(-c2nccc(NCc3cccs3)n2)cc1`, the figure is 25.1 µM (active); as for `CSc1c(-c2ccccc2)nc2ccc(Cl)cc2c1C(=O)O`, “inactive”.
`N#[N+]c1ccc(Nc2ccccc2)cc1`: the activity, negative = inhibition is -10.9% [at 11.4 µM] (inactive).
